Our source for the Inhibition values is ChEMBL document CHEMBL1157539, “Thousands of chemical starting points for antimalarial lead identification” (Nature, 2010).

What is called Inhibition is the relative decrease from the control value, in per cent.

Assay [1] concerns Plasmodium falciparum. In words: GSK_TCMDC: Inhibition of Plasmodium falciparum 3D7 in whole red blood cells, using parasite LDH activity as an index of growth. Test compounds present at 2uM. Format: functional.
Assay [2] deals with Plasmodium falciparum. As to the kind of experiment: GSK_TCMDC: Inhibition of Plasmodium falciparum Dd2 in whole red blood cells, using parasite LDH activity as an index of growth. Test compounds present at 2uM. In kind it is functional.

Molecules are shown by their SMILES. Where “and” joins values, the source holds several entries; their conditions need not be identical. Equal values may be shown once.

For the molecule `COc1ccc(C2c3ccccc3-c3nc(N)nc(N)c3C2C)cc1` (configuration not stated), the Inhibition in assay [1] is reported as 97%; in assay [2], 0%.

As for `CCN(C)C(=O)n1ncc2c3c(N)nc(N)nc3ccc21`, the results for the Inhibition in assay [1] and in assay [2] were 95% and 0%, respectively.

As for `Cc1nc(N)nc(N)c1-c1cc(Cl)c(Cl)c(Cl)c1`, the Inhibition in assay [1] is on record as 97%; in assay [2], 0%.

Turning to `COc1ccc2ncc(F)c(C(O)CN3CCC(NCc4ccc5c(n4)NC(=O)CO5)CC3)c2c1.Cl` (configuration not stated), the Inhibition was 99% and 100% in assay [1]; 51% and 88% in assay [2].

As for `Nc1nc(N)c2c(Oc3ccc(Cl)c(Cl)c3)cccc2n1`, the Inhibition in assay [1] was 95%; in assay [2], 22%.

On to `COc1ccccc1-c1nc2c(ccc3nc(N)nc(N)c32)[nH]1`, for which the Inhibition is reported as 100% in assay [1] and 93% in assay [2].

In the case of `Nc1nc(N)c2c(Sc3ccc(F)cc3)cccc2n1`, the Inhibition is listed as 88% in assay [1] and 0% in assay [2].

For the molecule `CC(C)CNc1nc(N)nc2ccc3c(ccn3CC(C)C)c12`, the Inhibition in assay [1] was 99%; in assay [2] it was 51%.

As to `COc1cc(Cc2cnc(N)nc2N)cc(OCCCS(=O)(=O)O)c1OC`, the Inhibition in assay [1] was found to be 88%; in assay [2], 0%.

`Cl.FC(F)(F)c1ccc2c(NCCCNc3ccnc4cc(C(F)(F)F)ccc34)ccnc2c1`: the Inhibition in assay [1] and in assay [2] was 100% throughout.

For the molecule `Cc1[nH]c(C)c(-c2ccc(Oc3ccc(Cl)cc3)cc2)c(=O)c1C`, the results for the Inhibition in assay [1] and in assay [2] were 96% and 95%, respectively.

Turning to `CN1CCN(c2ccc3[nH]c(-c4ccc5[nH]c(-c6ccc([N+](=O)[O-])c(N)c6)nc5c4)nc3c2)CC1`, the Inhibition in assay [1] and in assay [2] was 100% each time.

Turning to `Cl.c1ccc(CN2CCN(CCCCNc3c4ccccc4nc4ccccc34)CC2)cc1`, the Inhibition in assay [1] and in assay [2] was 100% each time.

As to `CC(C)(C)c1ccc(Cc2cccc3nc(N)nc(N)c23)cc1`, the Inhibition in assay [1] worked out at 100%; in assay [2] it was 51%.

Regarding `CCNCCCC(C)Nc1ccnc2cc(Cl)ccc12.O=C(O)C(=O)O` (configuration not stated), the Inhibition was found to be 100% in assay [1] and 0% in assay [2].

In the case of `Nc1nc(N)c2c(Oc3cc(Cl)c(Cl)c(Cl)c3)cccc2n1`, the results for the Inhibition in assay [1] and in assay [2] were 100% and 92%, respectively.

In the case of `CC/N=C(/NCCCCCCN/C(=N/CC)NCc1ccccc1)NCc1ccccc1.I`, the Inhibition in assay [1] was found to be 96%; in assay [2], 95%.

`COc1ccc(Cc2cnc3nc(N)nc(N)c3c2C)cc1OC.O=S(=O)(O)CCO`: the Inhibition in assay [1] worked out at 93%; in assay [2] it was 97%.

For `N=C(N)NC(=O)Nc1cc(Br)c(Cl)c(C(F)(F)F)c1`, the results for the Inhibition in assay [1] and in assay [2] were 100% and 91%, respectively.

Turning to `CCCCCCCN(Cc1ccc(OC(C)(C)C(=O)OCC)cc1)C(=O)Nc1ccc(Cl)cc1OCC`, the Inhibition was 95% in assay [1] and 89% in assay [2].

For the molecule `CC(C)c1ccc(Cn2cc(-c3ccncc3)c3cc(OCc4ccccc4)ccc32)cc1.Cl`, the figures for the Inhibition in assay [1] and in assay [2] were 99% and 88%, respectively.

Take `Nc1nc(N)c(-c2ccccc2)c(=O)[nH]1`: the Inhibition in assay [1] came out at 83%; in assay [2], 0%.

For `CCOc1ccc(CNCCCCCCNCc2ccc(OCC)c3ccccc23)c2ccccc12.CS(=O)(=O)O`, the Inhibition in assay [1] turned out to be 100%; in assay [2] it was 75%.

On to `CC(=O)Oc1c(Cl)c(C)nc(C)c1-c1ccc(Oc2ccc(OC(F)(F)F)cc2)cc1`, for which the values for the Inhibition in assay [1] and in assay [2] were 97% and 98%, respectively.

Take `Cl.Oc1c(CNC2CCCCC2)cc(Cl)c2ccccc12`: the Inhibition in assay [1] turned out to be 98%; in assay [2], 100%.

Regarding `C=CCn1ccc2c3c(N)nc(N)nc3ccc21`, the Inhibition in assay [1] came to 89%; in assay [2], 91%.

In the case of `CCC(=C(CC)c1ccc(O)c(CNC2CCCCC2)c1)c1ccc(O)c(CNC2CCCCC2)c1.Cl`, the Inhibition in assay [1] and in assay [2] was 100% throughout.

On to `CCCc1cc(Cc2cnc(N)nc2N)cc2c1OC(C)(C)C2.Cl`, for which the Inhibition in assay [1] is reported as 89%; in assay [2] it was 3%.

Regarding `COc1cc(Cc2cnc(N)nc2N)cc(OCCCCc2ccc([N+](=O)[O-])cc2)c1OC`, the values for the Inhibition in assay [1] and in assay [2] were 88% and 4%, respectively.

With `COc1ccc(OC)c(Cc2c(C)nc3nc(N)nc(N)c3c2C)c1.Cl`, the results for the Inhibition in assay [1] and in assay [2] were 90% and 0%, respectively.

For the molecule `CC1CNC(c2ccc(NC(=O)Nc3ccc(C4=NC(C)CN4)cc3)cc2)=N1.Cl` (configuration not stated), the Inhibition in assay [1] is reported as 85%; in assay [2], 67%.

Consider `N=C(N)NC(=O)Nc1ccc(Cl)c(C(F)(F)F)c1`, for which the Inhibition in assay [1] was determined as 100%; in assay [2], 13%.

Regarding `CC(C)n1c(C(C)(C)C)cc2c3c(N)nc(N)nc3ccc21`, the Inhibition in assay [1] amounted to 100%; in assay [2], 99%.

Turning to `CCN(c1ccc(O)c(CN2CCCCC2)c1)c1ccc([N+](=O)[O-])cn1.Cl`, the results for the Inhibition in assay [1] and in assay [2] were 94% and 64%, respectively.

With `Nc1ncc(-c2ccc(Br)cc2)c(N)n1`, the Inhibition in assay [1] is reported as 89%; in assay [2] it was 0%.

Take `COc1cccc2c(O)c(CNC3CCCCC3)ccc12.Cl`: the Inhibition in assay [1] is on record as 100%; in assay [2] it was 98%.

On to `CC(=O)Oc1c(Cl)c(C)nc(C)c1-c1ccc(Oc2ccc(Cl)cc2)cc1`, for which the values for the Inhibition in assay [1] and in assay [2] were 98% and 96%, respectively.

In the case of `Cc1nc(C)c(-c2ccc(Oc3ccc(Cl)cc3)c(Cl)c2)c(O)c1Br`, the Inhibition is listed as 97% in assay [1] and 96% in assay [2].

`CCN(Cc1cccc2ccccc12)c1ccc2nc(N)nc(N)c2c1.Cl`: the Inhibition in assay [1] and in assay [2] was 100% in each case.

As to `CCCCNCCOc1ccc(-c2nc(-c3ccccc3)c(-c3ccccc3)[nH]2)cc1`, the Inhibition stood at 100% in assay [1] and 34% in assay [2].

On to `Cl.c1ccc2c(NCCOCCNc3c4ccccc4nc4ccccc34)c3ccccc3nc2c1`, for which the figures for the Inhibition in assay [1] and in assay [2] were 94% and 0%, respectively.
